Experimental data taken from PubChem BioAssay (NCATS).
Inconclusive results are not listed. Active and inactive are the calls of the source. Calls follow the shape of the dose curve; as a rule, active = well fitted curve in the direction sought with a large enough effect; inconclusive = small, poorly fitted or top-dose-only effect, or another doubt; inactive = no such curve, though single readings can be large; an effect the other way counts as inactive or inconclusive.

What was measured:
[1] = MultiTox-Fluor Cytotoxicity Assay - LYMP1-002 - Dead Cells (AID 960); also: nearly all actives have a fitted effect of over 60% in size; also: potency is read from the fitted curve at half-maximal effect
Outline: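 Acute cytotoxicity in a human lymphoblastoid line is scored as rising dead-cell protease signal after 16 hr exposure at 37 C, measured fluorometrically (485/520).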

[2] = MultiTox-Fluor Cytotoxicity Assay - LYMP1-003 - Dead Cells (AID 961);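 also: cells exposed to compound for 16 h at 37 °C; nearly all actives have a fitted effect of over 70% in size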; also: potency is read from the fitted curve at half-maximal effect
Outline: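 Acute toxicity is scored as increased dead-cell protease activity in human lymphoblastoid LYMP1-003 cells after 16 h compound exposure in complete culture medium. Activity is normalized to DMSO basal and 15 uM tetraoctylammonium bromide as full response.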

[3] = MultiTox-Fluor Cytotoxicity Assay - LYMP1-003 - Live Cells (AID 962);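 also: cells exposed to compound for 16 hours at 37 °C; cytotoxic hits lower the live-cell protease signal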
Outline: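 Cells plated at 2500 per well and incubated 5 hr; compounds added and incubated 16 hr at 37 C; MultiTox-Fluor reagent added for 60 min at room temperature; fluorescence of liberated AFC measured at 405/510 nm.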

[4] = Cell Viability - LYMP1-003 - Assay at 24 hr (AID 963)
Outline: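 Acute toxicity in LYMP1-003 lymphoblastoid cells: 24 hr compound treatment at 37 C, ATP measured with CellTiter-Glo after 30 min at room temperature. AC50 derived by fitting the Hill equation to qHTS titrations.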

[5] = Cell Viability - LYMP1-003 - Assay at 40 hr (AID 964); also: nearly all actives have a fitted effect of over 60% in size; also: potency is read from the fitted curve at half-maximal effect
Outline: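 This qHTS cytotoxicity screen treats human lymphoblastoid cells (LYMP1-003) with compounds for 40 hr and quantifies cellular ATP via luciferase luminescence.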

[6] = Cell Viability - LYMP2-003 (AID 965);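 also: cells exposed to compounds for 24 h before reading; nearly all actives have a fitted effect of over 50% in size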; also: potency is read from the fitted curve at half-maximal effect
Outline: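 qHTS, human lymphoblastoid line, 2500 cells/well, complete medium. 24 h drug, 37 C. ATP-based luminescent readout; Hill-fit AC50.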

[7] = Cell Viability - LYMP2-004 (AID 966); also: nearly all actives have a fitted effect of over 65% in size; also: potency is read from the fitted curve at half-maximal effect
Outline: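 Acute toxicity is scored as a concentration-dependent drop in intracellular ATP, quantified by luciferase luminescence, in human lymphoblastoid cells exposed to compound for 24 hr. AC50 derives from Hill-equation modelling.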

[8] = Cell Viability - LYMP2-009 (AID 968); also: nearly all actives have a fitted effect of over 55% in size; also: potency is read from the fitted curve at half-maximal effect
[9] = Cell Viability - LYMP2-011 (AID 969); also: nearly all actives have a fitted effect of over 60% in size; also: potency is read from the fitted curve at half-maximal effect
Outline: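 Acute toxicity is scored as a concentration-dependent drop in intracellular ATP of a human lymphoblastoid line after 24 hr treatment. Values are AC50s modeled with the Hill equation.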

[10] = Cell Viability - LYMP2-005 (AID 967); also: potency is read from the fitted curve at half-maximal effect
Outline: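 Luciferase-based ATP quantitation served as the viability measure in human lymphoblastoid LYMP2-005 cells exposed to test compounds for 24 h at 37 C in complete culture medium. Potency (AC50) was obtained by fitting concentration-response curves with the Hill equation.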

Measured: Potency

CCCCC/C=C\C/C=C\CCCCCCCC(=O)O
not listed: [10]
inactive: all other assays above

CC1=C(/C=C/C(C)=C/C=C/C(C)=C/CO)C(C)(C)CCC1
inactive: [3] | [4]
active: [6] 50.1 µM | [7] 39.8 µM | [10] 50.1 µM

CCOc1ccc2c(c1)C(C)=CC(C)(C)N2
not listed: [2] | [5]
inactive: all other assays above

O=S(=O)(O)O
inactive: all assays above

CCCCCCCC(=O)O
inactive: all assays above

CCOC(C)=O
inactive: all assays above

CC(C)(C)NC(=O)[C@@H]1C[C@@H]2CCCC[C@@H]2CN1C[C@@H](O)[C@H](Cc1ccccc1)NC(=O)[C@H](CC(N)=O)NC(=O)c1ccc2ccccc2n1
active: [1] 31.6 µM | [2] 50.1 µM | [5] 50.1 µM

O=C(O)CCC(=O)C(=O)O
inactive: all assays above

O=CCCCC=O
inactive: [3] | [4] | [5]
active: [2] 50.1 µM | [6] 39.8 µM | [7] 25.1 µM | [8] 25.1 µM | [9] 20 µM

Nc1ccn([C@H]2CS[C@@H](CO)O2)c(=O)n1
inactive: all assays above

CCCCCCCC/C=C\CCCCCCCC(=O)O
inactive: all assays above

CC(C)=O
inactive: all assays above

CC1=C2[C@@H]([C@H](C)CC[C@H]2/C=C(\C)C(=O)O)[C@H](O)C1
inactive: all assays above

IC(I)I
inactive: all assays above

CC(O)CO (configuration not stated)
inactive: all assays above

Cc1ccccc1
not listed: [7]
inactive: all other assays above
